Reference: the supplement of paper PMC10037445
The full ranking holds about 2,900 compounds; the median of “IRF Lucia reporter activity, fold change vs agonist alone” is about 0.9, and the highest 2% start at about 2.8. The full list was thinned out, with the highest values kept by preference.

How the values were obtained:
[1] = test system: RAW-Dual; experiment: IRF Lucia reporter activity, fold change vs agonist alone; cytotoxicity flag (confluency mask): not cytotoxic; higher = enhanced IRF activity
Procedure, shortened: (§1)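 Supernatant from RAW-Dual macrophages was read after 20 hours for IRF by QuantiLuc luminescence and for NF-κB by QuantiBlue absorbance at 620 nm. The cells (50,000 cells/well in DMEM, 384-well plates, 37 °C, 5% CO2) had received 50 nL of library stock by pin tool and, 1 h later, a PRR agonist. Reporter activity is expressed relative to agonist-alone wells as fold change, and wells were flagged cytotoxic if IncuCyte confluency was under 70% of agonist controls in both mask sets.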

[2] = test system: RAW-Dual; experiment: IRF Lucia reporter activity, fold change vs agonist alone; higher = enhanced IRF activity; details: library stock concentration (final ~1000-fold dilution): 10 mM, agonist: MPLA (TLR4) […]
Procedure, shortened: as §1

[3] = test system: RAW-Dual; experiment: IRF Lucia reporter activity, fold change vs agonist alone; cytotoxicity flag (confluency mask): cytotoxic (confluency <70% of control); higher = enhanced IRF activity
Procedure, shortened: as §1

[4] = agonist: 3'3'-cGAMP (STING) 10 ug/mL
[5] = cytotoxicity flag (confluency mask): not cytotoxic
[6] = cytotoxicity flag (confluency mask): cytotoxic (confluency <70% of control)

CCOC(=O)c1ccc(N)cc1.Cl (library stock concentration (final ~1000-fold dilution): 10 mM)
IRF Lucia reporter activity [1, 4]: 0.942 | IRF Lucia reporter activity ([1]; agonist: LPS (TLR4) 0.1 ug/mL): 1.15

CCOC(=O)c1ccc(NC2CCCCC2)c(N)c1
IRF Lucia reporter activity [2, 5]: 1.83

CCn1cc(C(=O)O)c(=O)c2c(N)c(F)c(NC3CCCCC3)cc21 (library stock concentration (final ~1000-fold dilution): 10 mM)
IRF Lucia reporter activity [1, 4]: 0.545 | IRF Lucia reporter activity ([1]; agonist: LPS (TLR4) 0.1 ug/mL): 0.223

CCOC(=O)c1ccc(NC2CCCCC2)c(N)c1 (library stock concentration (final ~1000-fold dilution): 10 mM)
IRF Lucia reporter activity [1, 4]: 1.04 | IRF Lucia reporter activity ([1]; agonist: LPS (TLR4) 0.1 ug/mL): 4.71

CCOC(=O)c1ccc(N)cc1.Cl
IRF Lucia reporter activity [2, 5]: 1.01

NC(=O)C1CCC2CN1C(=O)N2OS(=O)(=O)O (stereo unspecified) (library stock concentration (final ~1000-fold dilution): 10 mM)
IRF Lucia reporter activity [1, 4]: 1.1 | IRF Lucia reporter activity ([1]; agonist: LPS (TLR4) 0.1 ug/mL): 1.21

NC(=O)C1CCC2CN1C(=O)N2OS(=O)(=O)O (stereo unspecified)
IRF Lucia reporter activity [2, 5]: 1.13

Oc1cc(CNC(=S)/C=C/c2cc(O)c(O)c(Br)c2)cc(O)c1O (library stock concentration (final ~1000-fold dilution): 10 mM)
IRF Lucia reporter activity [1, 4]: 0.312 | IRF Lucia reporter activity ([1]; agonist: LPS (TLR4) 0.1 ug/mL): 4.35

O=C1CCC(N2Cc3c(OCc4ccc(CN5CCOCC5)cc4)cccc3C2=O)C(=O)N1 (stereo unspecified) (library stock concentration (final ~1000-fold dilution): 10 mM)
IRF Lucia reporter activity [1, 4]: 1.05 | IRF Lucia reporter activity ([1]; agonist: LPS (TLR4) 0.1 ug/mL): 1.02

COc1cc(O)c(C(=O)Nc2nc(C(=O)NCCN(C(C)C)C(C)C)cs2)cc1OC.Cl.O.O.O
IRF Lucia reporter activity [2, 5]: 1.03

COc1cc(O)c(C(=O)Nc2nc(C(=O)NCCN(C(C)C)C(C)C)cs2)cc1OC.Cl.O.O.O (library stock concentration (final ~1000-fold dilution): 10 mM)
IRF Lucia reporter activity [1, 4]: 0.967 | IRF Lucia reporter activity ([1]; agonist: LPS (TLR4) 0.1 ug/mL): 0.665

COc1cc2nccc(Oc3ccc(NC(=O)Nc4ccc(F)cc4F)c(F)c3)c2cc1OC (library stock concentration (final ~1000-fold dilution): 10 mM)
IRF Lucia reporter activity [3, 4]: 1.02 | IRF Lucia reporter activity ([3]; agonist: LPS (TLR4) 0.1 ug/mL): 0.826

COc1ncc(-c2ccc3nccc(-c4ccnnc4)c3c2)cc1NS(=O)(=O)c1ccc(F)cc1F (library stock concentration (final ~1000-fold dilution): 10 mM)
IRF Lucia reporter activity [1, 4]: 1.09 | IRF Lucia reporter activity ([1]; agonist: LPS (TLR4) 0.1 ug/mL): 3.52

CCCS(=O)(=O)Nc1ccc(F)c(C(=O)c2c[nH]c3ncc(-c4ccc(Cl)cc4)cc23)c1F (library stock concentration (final ~1000-fold dilution): 10 mM)
IRF Lucia reporter activity [1, 4]: 0.195 | IRF Lucia reporter activity ([1]; agonist: LPS (TLR4) 0.1 ug/mL): 0.356

CCCS(=O)(=O)Nc1ccc(F)c(C(=O)c2c[nH]c3ncc(-c4ccc(Cl)cc4)cc23)c1F
IRF Lucia reporter activity [2, 5]: 0.473

COc1ncc(-c2ccc3nccc(-c4ccnnc4)c3c2)cc1NS(=O)(=O)c1ccc(F)cc1F
IRF Lucia reporter activity [2, 5]: 1.11

COc1cc2nccc(Oc3ccc(NC(=O)Nc4ccc(F)cc4F)c(F)c3)c2cc1OC
IRF Lucia reporter activity [2, 6]: 1.23

Cc1nc(Nc2ncc(C(=O)Nc3c(C)cccc3Cl)s2)cc(N2CCN(CCO)CC2)n1.Cl
IRF Lucia reporter activity [2, 5]: 0.77

Cc1nc(Nc2ncc(C(=O)Nc3c(C)cccc3Cl)s2)cc(N2CCN(CCO)CC2)n1.Cl (library stock concentration (final ~1000-fold dilution): 10 mM)
IRF Lucia reporter activity [1, 4]: 0.0778 | IRF Lucia reporter activity ([1]; agonist: LPS (TLR4) 0.1 ug/mL): 1.07

C=C1CCN(C(C)C(O)(Cn2cncn2)c2ccc(F)cc2F)CC1 (stereo unspecified)
IRF Lucia reporter activity [2, 6]: 2.14

C=C1CCN(C(C)C(O)(Cn2cncn2)c2ccc(F)cc2F)CC1 (stereo unspecified) (library stock concentration (final ~1000-fold dilution): 10 mM)
IRF Lucia reporter activity [3, 4]: 1.25 | IRF Lucia reporter activity ([3]; agonist: LPS (TLR4) 0.1 ug/mL): 2.38

CC(C)(C)NC(=O)c1cncn1C1CCN(c2ccc(-c3nnc(C(F)(F)F)o3)cn2)CC1 (library stock concentration (final ~1000-fold dilution): 10 mM)
IRF Lucia reporter activity [1, 4]: 1.33 | IRF Lucia reporter activity ([1]; agonist: LPS (TLR4) 0.1 ug/mL): 3.77

CC(C)CC(NC(=O)CNC(=O)c1cc(Cl)ccc1Cl)B(O)O (stereo unspecified) (library stock concentration (final ~1000-fold dilution): 10 mM)
IRF Lucia reporter activity [1, 4]: 1 | IRF Lucia reporter activity ([1]; agonist: LPS (TLR4) 0.1 ug/mL): 1.16

CC(C)CC(NC(=O)CNC(=O)c1cc(Cl)ccc1Cl)B(O)O (stereo unspecified)
IRF Lucia reporter activity [2, 5]: 1.08

COc1ccc2c(OC3CC4C(=O)NC5(C(=O)NS(=O)(=O)C6CC6)CC5/C=C\CCCCN(C)C(=O)C4C3)cc(-c3nc(C(C)C)cs3)nc2c1C (stereo unspecified)
IRF Lucia reporter activity [2, 5]: 1.05

COc1ccc2c(OC3CC4C(=O)NC5(C(=O)NS(=O)(=O)C6CC6)CC5/C=C\CCCCN(C)C(=O)C4C3)cc(-c3nc(C(C)C)cs3)nc2c1C (stereo unspecified) (library stock concentration (final ~1000-fold dilution): 10 mM)
IRF Lucia reporter activity [1, 4]: 1.04 | IRF Lucia reporter activity ([1]; agonist: LPS (TLR4) 0.1 ug/mL): 1.18

Cc1ccc(/C(=C\CN2CCCC2)c2ccccn2)cc1.Cl.O
IRF Lucia reporter activity [2, 5]: 1.09

Cc1ccc(/C(=C\CN2CCCC2)c2ccccn2)cc1.Cl.O (library stock concentration (final ~1000-fold dilution): 10 mM)
IRF Lucia reporter activity [1, 4]: 0.877 | IRF Lucia reporter activity ([1]; agonist: LPS (TLR4) 0.1 ug/mL): 0.728

CC(C)(O)c1cc(Nc2cc(Oc3cn(C4CC4)nc3C3CCOCC3)ccn2)ccn1 (library stock concentration (final ~1000-fold dilution): 10 mM)
IRF Lucia reporter activity [1, 4]: 1.14 | IRF Lucia reporter activity ([1]; agonist: LPS (TLR4) 0.1 ug/mL): 1.53

NC1CCCN(c2c(/C=C3\SC(=O)NC3=O)cccc2-c2ccccc2)C1 (stereo unspecified) (library stock concentration (final ~1000-fold dilution): 10 mM)
IRF Lucia reporter activity [1, 4]: 0.968 | IRF Lucia reporter activity ([1]; agonist: LPS (TLR4) 0.1 ug/mL): 1.16

NC1CCCN(c2c(/C=C3\SC(=O)NC3=O)cccc2-c2ccccc2)C1 (stereo unspecified)
IRF Lucia reporter activity [2, 5]: 1.1

CS(=O)(=O)CCNCc1ccc(-c2ccc3ncnc(Nc4ccc(OCc5cccc(F)c5)c(Cl)c4)c3c2)o1.Cc1ccc(S(=O)(=O)O)cc1.Cc1ccc(S(=O)(=O)O)cc1 (library stock concentration (final ~1000-fold dilution): 10 mM)
IRF Lucia reporter activity [1, 4]: 0.264 | IRF Lucia reporter activity ([1]; agonist: LPS (TLR4) 0.1 ug/mL): 3.36

CS(=O)(=O)CCNCc1ccc(-c2ccc3ncnc(Nc4ccc(OCc5cccc(F)c5)c(Cl)c4)c3c2)o1.Cc1ccc(S(=O)(=O)O)cc1.Cc1ccc(S(=O)(=O)O)cc1.O (library stock concentration (final ~1000-fold dilution): 10 mM)
IRF Lucia reporter activity [1, 4]: 0.259 | IRF Lucia reporter activity ([1]; agonist: LPS (TLR4) 0.1 ug/mL): 2.46

CS(=O)(=O)CCNCc1ccc(-c2ccc3ncnc(Nc4ccc(OCc5cccc(F)c5)c(Cl)c4)c3c2)o1.Cc1ccc(S(=O)(=O)O)cc1.Cc1ccc(S(=O)(=O)O)cc1.O
IRF Lucia reporter activity [2, 5]: 1.8

CS(=O)(=O)CCNCc1ccc(-c2ccc3ncnc(Nc4ccc(OCc5cccc(F)c5)c(Cl)c4)c3c2)o1
IRF Lucia reporter activity [2, 5]: 1.6

CS(=O)(=O)CCNCc1ccc(-c2ccc3ncnc(Nc4ccc(OCc5cccc(F)c5)c(Cl)c4)c3c2)o1 (library stock concentration (final ~1000-fold dilution): 10 mM)
IRF Lucia reporter activity [1, 4]: 0.277 | IRF Lucia reporter activity ([1]; agonist: LPS (TLR4) 0.1 ug/mL): 1.43

CS(=O)(=O)CCNCc1ccc(-c2ccc3ncnc(Nc4ccc(OCc5cccc(F)c5)c(Cl)c4)c3c2)o1.Cc1ccc(S(=O)(=O)O)cc1.Cc1ccc(S(=O)(=O)O)cc1
IRF Lucia reporter activity [2, 5]: 1.28

COc1cc(F)c(C(C)C)cc1-c1ccc(C(F)(F)F)cc1CN1C(=O)OC(c2cc(C(F)(F)F)cc(C(F)(F)F)c2)C1C (stereo unspecified)
IRF Lucia reporter activity [2, 5]: 1.1

COc1cc(F)c(C(C)C)cc1-c1ccc(C(F)(F)F)cc1CN1C(=O)OC(c2cc(C(F)(F)F)cc(C(F)(F)F)c2)C1C (stereo unspecified) (library stock concentration (final ~1000-fold dilution): 10 mM)
IRF Lucia reporter activity [1, 4]: 1.12 | IRF Lucia reporter activity ([1]; agonist: LPS (TLR4) 0.1 ug/mL): 1.14

CC(C)(O)CNc1ncc(-c2ccnc(Nc3ccnc(Cl)c3)n2)c(CC2CC2)n1 (library stock concentration (final ~1000-fold dilution): 10 mM)
IRF Lucia reporter activity [1, 4]: 0.0702 | IRF Lucia reporter activity ([1]; agonist: LPS (TLR4) 0.1 ug/mL): 3.2

CC(C)(O)CNc1ncc(-c2ccnc(Nc3ccncc3)n2)c(CC2CC2)n1 (library stock concentration (final ~1000-fold dilution): 10 mM)
IRF Lucia reporter activity [1, 4]: 0.364 | IRF Lucia reporter activity ([1]; agonist: LPS (TLR4) 0.1 ug/mL): 10.3

Nc1ncc(-c2ccnc(Nc3ccncc3)n2)c(CC2CC2)n1 (library stock concentration (final ~1000-fold dilution): 10 mM)
IRF Lucia reporter activity [3, 4]: 0.336 | IRF Lucia reporter activity ([3]; agonist: LPS (TLR4) 0.1 ug/mL): 3.92

Cc1ccc(NC(=O)c2ccc(CN3CCN(C)CC3)cc2)cc1Nc1nccc(-c2cccnc2)n1
IRF Lucia reporter activity [2, 5]: 1.29

CC(C)(O)CNc1nc(Nc2ccnc(C(F)(F)F)c2)nc(-c2cccc(C(F)(F)F)n2)n1 (library stock concentration (final ~1000-fold dilution): 10 mM)
IRF Lucia reporter activity [1, 4]: 1 | IRF Lucia reporter activity ([1]; agonist: LPS (TLR4) 0.1 ug/mL): 1.29

Cc1nc(N)sc1-c1ccnc(Nc2ccc(N3CCOCC3)cc2)n1
IRF Lucia reporter activity [2, 5]: 0.0284

Cc1ccc(NC(=O)c2ccc(CN3CCN(C)CC3)cc2)cc1Nc1nccc(-c2cccnc2)n1 (library stock concentration (final ~1000-fold dilution): 10 mM)
IRF Lucia reporter activity [1, 4]: 0.549 | IRF Lucia reporter activity ([1]; agonist: LPS (TLR4) 0.1 ug/mL): 0.944

COc1cc(N2CCN(C)CC2)ccc1Nc1nccc(-c2cn(C)c3cnccc23)n1 (library stock concentration (final ~1000-fold dilution): 10 mM)
IRF Lucia reporter activity [1, 4]: 0.0231 | IRF Lucia reporter activity ([1]; agonist: LPS (TLR4) 0.1 ug/mL): 0.154

COc1cc(N2CCN(C)CC2)ccc1Nc1nccc(-c2cn(C)c3cnccc23)n1
IRF Lucia reporter activity [2, 5]: 0.246

Cc1nc(N)sc1-c1ccnc(Nc2ccc(N3CCOCC3)cc2)n1 (library stock concentration (final ~1000-fold dilution): 10 mM)
IRF Lucia reporter activity [1, 4]: 0.0149 | IRF Lucia reporter activity ([1]; agonist: LPS (TLR4) 0.1 ug/mL): 0.023

Cc1c(NC(=O)OCC2COCCN2)cn2ncnc(Nc3ccc4c(cnn4Cc4cccc(F)c4)c3)c12 (stereo unspecified)
IRF Lucia reporter activity [2, 5]: 1.3

Cc1c(NC(=O)OCC2COCCN2)cn2ncnc(Nc3ccc4c(cnn4Cc4cccc(F)c4)c3)c12 (stereo unspecified) (library stock concentration (final ~1000-fold dilution): 10 mM)
IRF Lucia reporter activity [1, 4]: 0.267 | IRF Lucia reporter activity ([1]; agonist: LPS (TLR4) 0.1 ug/mL): 1.28
